p97 inhibitor – human p97 ATPase inhibition; P55072; recombinant p97 ATPase, Kinase-Glo ATP luminescence, 3 h; inhibition, % at 8 µM; hit rate 0.42% among 220,000; AID 1481; in the data active means inhibition above about 15%
L major viab – inhibitors of Leishmania major promastigote growth | Leishmania major promastigotes, resazurin fluorescence viability | inhibition, % at 10 µM | hit rate 9% among 200,000 | AID 1063; in the data active means inhibition above about 50%;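 further: promastigotes grown with compound for 44 hours at 28 °C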
HCT116 PTEN-null – PTEN-deleted cell growth suppression; viability, % at 10 µM; AID 827; HCT116 PTEN-null viability, CellTiter-Glo, 60 h; active compounds read low; hit rate 1.2% among 140,000;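 active means viability at or below a set limit, 4 SD under the median of all tested compounds, cut at about 3.7% in these data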;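 further: PTEN knockout HCT116 line with beta catenin targeted HCT116 as companion control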
ROMK primary – human ROMK K+ channel modulation, primary screen; P48048; hit rate 2% among 130,000; Tet-inducible ROMK, thallium flux fluorescence; actives lie on both sides; B-score at 10 µM;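 active means signal ratio slope over the read window, or its plate-corrected B-score, at least 3 SD from the plate mean, either direction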;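 further: B-score of the F/F0 ratio slope over 7 to 12 s after thallium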
Target sequence (P48048 whole entry, looked up): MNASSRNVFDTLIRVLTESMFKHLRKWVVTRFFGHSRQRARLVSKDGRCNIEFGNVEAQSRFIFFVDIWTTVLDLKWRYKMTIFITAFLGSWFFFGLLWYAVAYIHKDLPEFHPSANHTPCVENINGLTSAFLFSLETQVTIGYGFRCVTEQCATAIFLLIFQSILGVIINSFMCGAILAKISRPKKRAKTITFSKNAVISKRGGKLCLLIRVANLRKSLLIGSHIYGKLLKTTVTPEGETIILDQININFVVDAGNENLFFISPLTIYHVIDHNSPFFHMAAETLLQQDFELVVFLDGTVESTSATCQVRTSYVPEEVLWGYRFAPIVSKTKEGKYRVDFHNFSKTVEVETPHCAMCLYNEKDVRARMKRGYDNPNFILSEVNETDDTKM
INS promoter inh – TRM-6 insulin promoter activity inhibition; hit rate 0.9% among 130,000; AID 1273; TRM-6 cells (human fetal islet line), insulin promoter-eGFP reporter, imaging; reporter expression induced with tamoxifen; inhibition, % at 2 µM;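 active means inhibition above the mean plus 3 SD, with well images judged a real hit on visual review, cut at about 60% in these data, passing the limit was not always enough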
HCT116 bCat-KO – beta-catenin-lacking colon tumor cell growth suppression | HCT116 beta-catenin knockout viability, CellTiter-Glo, 60 h; active compounds read low | viability, % at 10 µM | hit rate 1.5% among 140,000 | AID 818;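 active means viability at or under a set limit, the compound median less 4 SD, cut at about 6% in these data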
Each line names hits and unclear results; the compound was inactive in the other large screens. Hits are enriched below; roughly 10% of the tested compounds scored in any of these assays.

COc1cccc2sc(Nc3nc(-c4cc5ccccc5oc4=O)cs3)nc12	none (no result: ROMK primary, INS promoter inh)
O=S(=O)(Nc1ccccn1)c1ccc(Cl)c2ccccc12	none (no result: HCT116 PTEN-null, INS promoter inh, HCT116 bCat-KO)
Cc1ccc(C2=NN(CCC(=O)NCCC(C)C)C(=O)CC2)cc1	L major viab 73
Cc1ccc(C)c(NC(=O)Cn2nnc(-c3ccc(N4CCOCC4)cc3)n2)c1	none (no result: HCT116 PTEN-null, HCT116 bCat-KO)
COc1ccc(S(=O)(=O)N(C)C)cc1NCC(=O)Nc1ccc(Br)cc1F	L major viab 57
Cc1ccc(Sc2ncccc2C(=O)O)cc1C	L major viab 59.0
CC(=O)C1=NN(c2ccc(Cl)cc2)C(c2ccc3c(c2)OCO3)N(C(C)=O)N1C (stereo unspecified)	none (no result: L major viab, HCT116 PTEN-null, ROMK primary, INS promoter inh, HCT116 bCat-KO)
Cc1c(C=O)c2ccccn2c1C(=O)c1ccccc1	none
CC(=O)Nc1cc(C(=O)NCc2ccco2)ccc1Sc1ccc(C)cc1	L major viab 75
Cc1cc(OCC(O)CN)ccc1Cl (stereo unspecified)	L major viab 92 (no result: HCT116 PTEN-null, ROMK primary, INS promoter inh, HCT116 bCat-KO)
COc1cc2cc(CN(CCc3cccc(C)c3)C(=S)NCCCN(C)C)c(=O)[nH]c2cc1OC	L major viab 52.1 (no result: ROMK primary)
CCN(CC)C(=O)c1cn(CCC#N)nc1-c1ccc(F)cc1	none (no result: HCT116 PTEN-null, HCT116 bCat-KO)
N#Cc1c(-c2cccnc2)cc(-c2ccccc2)nc1N	none (no result: L major viab, HCT116 PTEN-null, INS promoter inh, HCT116 bCat-KO)
O=[N+]([O-])/C=C/c1c(OCc2ccccc2)ccc2ccccc12	L major viab 100, HCT116 PTEN-null 2.5, HCT116 bCat-KO 1.9
CC1CN(C(=O)/C=C/c2ccccc2[N+](=O)[O-])CC(C)O1 (stereo unspecified)	none (no result: HCT116 PTEN-null, INS promoter inh, HCT116 bCat-KO)
COc1ccccc1NC(=S)NCCc1c[nH]c2ccccc12	none (no result: ROMK primary)
O=C(CSc1n[nH]c(-c2ccccc2O)n1)N1CCCc2ccccc21	L major viab 75 (no result: ROMK primary)
O=C(CN1CCCc2ccccc21)N/N=C/c1c(O)ccc2ccccc12	L major viab 99 (no result: ROMK primary)
COc1cc(CNCc2ccc(SC)cc2)cc(OC)c1	none
CCCN(C(=O)C(=O)Nc1ccc2nc3n(c(=O)c2c1)CCCCC3)c1ccc(OCC)cc1	none (no result: L major viab, HCT116 PTEN-null, INS promoter inh, HCT116 bCat-KO)
CCOc1ccc(OCC)c(-c2c(=O)n(OCc3ccccc3C(=O)OC)c3ccccc3[n+]2[O-])c1	L major viab 79 (no result: ROMK primary)
OC1C2(Cc3ccccc3)CN3CCN(C2)CC1(Cc1ccccc1)C3 (stereo unspecified)	INS promoter inh inconclusive (no result: ROMK primary)
NNC(=O)c1ccc(CSc2n[nH]c(=O)[nH]c2=O)cc1	none (no result: L major viab, HCT116 PTEN-null, ROMK primary, INS promoter inh, HCT116 bCat-KO)
COc1ccc(-c2nnc(SC(C(=O)c3c[nH]c4ccccc34)c3ccccc3)n2N)cc1OC (stereo unspecified)	L major viab 56.9
COc1ccccc1CN1C(=O)[C@@H]2C(CCC(N)=O)NC3(C(=O)Nc4c3ccc(Cl)c4C)[C@@H]2C1=O (stereo partly specified)	INS promoter inh 71
COc1ccc(-c2cc(C(=O)Nc3cccc(S(=O)(=O)NCc4ccco4)c3)c3ccccc3n2)cc1OC	L major viab 72 (no result: HCT116 PTEN-null, INS promoter inh, HCT116 bCat-KO)
Cc1cccc(OCC(O)Cn2c(=N)n(Cc3ccccc3)c3ccccc32)c1 (stereo unspecified)	none (no result: L major viab, HCT116 PTEN-null, ROMK primary, INS promoter inh, HCT116 bCat-KO)
COc1cc(C(=O)NCc2nnc(SCC(=O)Nc3nc4ccccc4s3)o2)cc(OC)c1OC	L major viab 71
CCOC(=O)N1CCN(C(=O)c2cn(CC)c3ccc(S(=O)(=O)N4CCC(C)CC4)cc3c2=O)CC1	none (no result: HCT116 PTEN-null, HCT116 bCat-KO)
Cc1cc(C(=O)OCC(=O)Nc2cc(S(=O)(=O)N3CCOCC3)ccc2Cl)c(C)o1	p97 inhibitor 16.0
O=C(C1=C[C@H](c2ccc3c(c2)OCO3)C[C@H](OCCCCO)O1)N1CCN(Cc2ccc3c(c2)OCO3)CC1	L major viab 51 (no result: HCT116 PTEN-null, ROMK primary, INS promoter inh, HCT116 bCat-KO)
O=C(Nc1cc2cccc([N+](=O)[O-])c2oc1=O)c1cccs1	none (no result: HCT116 PTEN-null, INS promoter inh, HCT116 bCat-KO)
CN1CCC(Oc2ccccc2Sc2ccccc2)CC1	L major viab 100.3
O=C1c2sc3nc4c(c(=O)n3c2C(=O)N1c1ccccc1)CCC4	none
CC(=O)NCCNC(=O)CCNC(=O)c1ccc(Cl)cc1	none
O=C(NC(=S)Nc1ccc2c(c1)OCCO2)c1cccc(Br)c1	L major viab 68 (no result: ROMK primary)
CCN(CCCNC(=O)COc1cc(=O)n(CC)c2ccccc12)c1ccccc1	L major viab 53
O=C(O)CNc1ccc(S(=O)(=O)C(F)(F)F)cc1[N+](=O)[O-]	none (no result: L major viab, HCT116 PTEN-null, ROMK primary, INS promoter inh, HCT116 bCat-KO)
CC(=O)Nc1ccc2nc(NC(=O)COc3ccccc3C)sc2c1	none (no result: HCT116 PTEN-null, HCT116 bCat-KO)
CCOC(=O)N/N=C\c1ccc(-c2cc(Cl)ccc2Cl)o1	none (no result: HCT116 PTEN-null, INS promoter inh, HCT116 bCat-KO)
CCOc1ccc(-c2c(=O)n(OCc3nc4ccccc4[nH]3)c3ccccc3[n+]2[O-])cc1	none (no result: L major viab, HCT116 PTEN-null, INS promoter inh, HCT116 bCat-KO)
O=C(NC(=S)NCc1cccnc1)c1cc2ccccc2o1	none (no result: HCT116 PTEN-null, HCT116 bCat-KO)
CCOc1ccc(NC(=S)NCCN2CCN(Cc3ccccc3)CC2)cc1	none (no result: HCT116 PTEN-null, HCT116 bCat-KO)
CCOC(=O)C1CCN(C(=O)Nc2cc(Cl)cc(Cl)c2)CC1	none (no result: L major viab, HCT116 PTEN-null, INS promoter inh, HCT116 bCat-KO)
O=C(Nc1cccc(S(=O)(=O)NCc2ccco2)c1)c1cc(-c2ccc(F)cc2)nc2ccccc12	L major viab 98 (no result: ROMK primary)
CCc1nc(C)cn1S(=O)(=O)c1ccc(Cl)c(Cl)c1Cl	L major viab 97 (no result: ROMK primary, INS promoter inh)
CCn1cc(/C=N\NC(=O)C2(C)CC2(Cl)Cl)c(C)n1 (stereo unspecified)	none
CCSc1nc(-c2ccccc2)nc(C(Cl)Cl)n1	HCT116 PTEN-null 2.0, HCT116 bCat-KO 4.2 (no result: ROMK primary)
COc1ccc(/C=N/NC(N)=S)cc1OC(=O)c1cccc2ccccc12	L major viab 99 (no result: ROMK primary)
COc1ccc(CC(=O)Nc2ccc(-c3noc(-c4ccc(Cl)cc4)n3)cc2)cc1	HCT116 PTEN-null 0.9, HCT116 bCat-KO 1.6 (no result: ROMK primary)
Cn1c(=O)c2c(nc(SCCN3CCCCC3)n2Cc2ccccc2)n(C)c1=O	L major viab 90 (no result: INS promoter inh)
O=[N+]([O-])c1cc2c(cc1/C=N/NS(=O)(=O)c1ccc(Br)cc1)OCO2	none (no result: HCT116 PTEN-null, INS promoter inh, HCT116 bCat-KO)
O=C(c1ccc2c3c(cccc13)CC2)C1CCCN(Cc2cccnc2)C1 (stereo unspecified)	L major viab 96 (no result: HCT116 PTEN-null, INS promoter inh, HCT116 bCat-KO)
O=[N+]([O-])c1cc(O)c2ncccc2c1	L major viab 100 (no result: HCT116 PTEN-null, HCT116 bCat-KO)
O=C(O)c1cc(-c2ccc(Cl)cc2)n(-c2ccccc2)n1	none (no result: HCT116 PTEN-null, HCT116 bCat-KO)
O=C(CCS(=O)(=O)c1ccccc1)Nc1nc2c(s1)COc1ccccc1-2	HCT116 PTEN-null 1.8, HCT116 bCat-KO 3.1 (no result: ROMK primary, INS promoter inh)
NC(=S)N/N=C/c1ccc(-c2cc(Cl)cc(Cl)c2)o1	L major viab 97
Fc1ccc2nc3[nH]c4ccccc4c3nc2c1	INS promoter inh 91 (no result: ROMK primary)
COc1ccc(C(c2sc3nc(C)nn3c2O)N2CCC(C(N)=O)CC2)cc1OC (stereo unspecified)	INS promoter inh 80 (no result: ROMK primary)
O=C(NC(=S)NC1CCCC1)c1ccccc1Br	none (no result: INS promoter inh)
CCc1nc(C)cn1S(=O)(=O)c1ccc([N+](=O)[O-])cc1	L major viab 100 (no result: HCT116 PTEN-null, INS promoter inh, HCT116 bCat-KO)
N#C/C(=C\c1cccnc1)C(=O)Nc1ccc(C(=O)O)cc1	none (no result: HCT116 PTEN-null, INS promoter inh, HCT116 bCat-KO)
CC1CCCN(CCOc2ccc(Br)cc2)C1 (stereo unspecified)	L major viab 51.3 (no result: ROMK primary)
C=CCNC(=O)c1onc(CSc2cccc(C)c2)c1C(=O)O	none (no result: ROMK primary)

Screening results as filed in PubChem BioAssay.
